Bioassay records as filed in PubChem BioAssay.
nsP2pro primary = Primary qHTS for inhibitors of NSP2Pro chikungunya virus (CHIKV) | FRET peptide cleavage, nsP2pro, fluorescence 1 h | Polyprotein P1234 (Chikungunya virus (strain S27-African prototype)), Q8JUX6 | AID 1964107, 2024 | Potency, µM (doses to about 24.9 µM), without a hit: at the highest dose activity change, negative = inhibition, usual class: inhibitors | hit rate 1.1% among 31,000; note: nearly all actives have a fitted effect of over 60% in size
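Enzyme 150 nM, substrate 2.5 uM (both final); Tris-HCl 10 mM pH 8.0 + 0.01% Tween 20; cpd up to 25 uM, 7 pts; 15 min preinc., 1 h RT; fluorescence ex 525/em 598.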
CHIKV nsP2 cell = Secondary cell base assay for inhibitors of NSP2Pro Chikungunya virus (CHIKV); shares compounds with nsP2pro primary; cell-based CHIKV nsP2 protease reporter assay; Potency, µM (series often up to 51.1 µM), inactives show at the highest dose activity change, negative = inhibition, hits mostly inhibitors; hit rate 10% among 450; AID 1964100, 2024; note: nearly all actives have a fitted effect of over 70% in size
CHIKV NSP2 FL = Selectivity profile for inhibitors of NSP2Pro chikungunya virus (CHIKV): Full length NSP2 enzyme counterscreen (CHIKV-NSP2); shares compounds with nsP2pro primary; Full-length CHIKV NSP2 protease enzymatic counterscreen; Potency, µM (doses to about 50.7 µM), inactives show top-dose activity change, negative = inhibition, usual class: inhibitors; hit rate 39% among 410; note: nearly all actives have a fitted effect of over 65% in size
Furin counter = Selectivity profile for inhibitors of NSP2Pro chikungunya virus (CHIKV): Human furin counterscreen | shares compounds with nsP2pro primary | Recombinant human furin enzymatic counterscreen, fluorogenic substrate | Potency, µM (series often up to 50.6 µM), inactives show at the top dose activity change, negative = inhibition, usual class: inhibitors | hit rate 6% among 410 | AID 1964102, 2024
NS23 peptide cs = Selectivity profile for inhibitors of NSP2Pro chikungunya virus (CHIKV): Endogenous NS2/3 peptide Counterscreen | shares compounds with nsP2pro primary | hit rate 34% among 410 | Purified CHIKV nsP2 protease, endogenous NS2/3 peptide cleavage | Potency, µM (titrated, usually from 51 µM), for the others: at the top dose activity change, negative = inhibition, most hits filed as inhibitors | AID 1964103, 2024; note: nearly all actives have a fitted effect of over 55% in size
Papain cs = Selectivity profile for inhibitors of NSP2Pro chikungunya virus (CHIKV): Papain Counterscreen; shares compounds with nsP2pro primary; purified papain protease activity, enzymatic inhibition; Potency, µM (top dose mostly 51 µM), for inactives: at the top dose activity change, negative = inhibition, hits mostly inhibitors; hit rate 5% among 410; AID 1964104, 2024
Target sequence (P00784 whole entry, looked up): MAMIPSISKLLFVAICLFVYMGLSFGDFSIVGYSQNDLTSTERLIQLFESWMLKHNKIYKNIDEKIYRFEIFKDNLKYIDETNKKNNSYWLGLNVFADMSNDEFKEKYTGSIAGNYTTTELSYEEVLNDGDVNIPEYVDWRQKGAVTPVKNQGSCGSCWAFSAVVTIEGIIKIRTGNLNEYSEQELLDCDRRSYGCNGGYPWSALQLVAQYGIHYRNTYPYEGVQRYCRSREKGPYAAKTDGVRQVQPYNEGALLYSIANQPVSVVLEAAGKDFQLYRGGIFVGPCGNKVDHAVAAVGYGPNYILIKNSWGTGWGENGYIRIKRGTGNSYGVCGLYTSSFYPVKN
nsP2pro conf qHTS = Confirmatory qHTS for inhibitors of NSP2Pro chikungunya virus (CHIKV); shares compounds with nsP2pro primary; CHIKV nsP2 protease enzymatic activity, qHTS; Potency, µM (doses to about 25.5 µM), without a hit: at the highest dose activity change, negative = inhibition, hits mostly inhibitors; hit rate 43% among 410; AID 1964105, 2024; note: nearly all actives have a fitted effect of over 75% in size
HCV NS3 counter = Selectivity profile for inhibitors of NSP2Pro chikungunya virus (CHIKV): NS34A-HCV Counterscreen; shares compounds with nsP2pro primary; HCV NS3/4A protease biochemical counterscreen; Potency, µM (titrated, usually from 50.9 µM), hits mostly inhibitors; hit rate 20% among 410; AID 1964106, 2024; note: nearly all actives have a fitted effect of over 55% in size
Starred values were filed as active, the others as inactive; i = inactive; ? = inconclusive; ! = not active in a repeat; [ ] = remark or other dose. Only a selection was taken, and hits are over-represented in it overall. Calls come from the whole dose curve. % is set by controls: 0 for no effect and ±100 for the full control effect; potency is the fitted concentration of half-maximal effect.

SMILES	nsP2pro primary	others
Cc1ccc(-c2cc(C(=O)Nc3ccc(-c4noc(=O)[nH]4)cc3)c3ccccc3n2)cc1C	i
CC1(COc2ccc(N3CCC(Oc4ccc(OC(F)(F)F)cc4)CC3)cc2)Cn2cc([N+](=O)[O-])nc2O1 (stereo unspecified)	-6%
Cc1cc(N[S+](=O)([O-])c2ccc(NC(=O)Cc3ccc4nccnc4c3)cc2)no1	i
CC(C)(C)OC(=O)N1CCN(c2ccc(NCc3coc(-c4ccc(C#N)cc4)c3)cc2)CC1	10µM*	CHIKV nsP2 cell=?;CHIKV NSP2 FL=-27%;Furin counter=-4%;NS23 peptide cs=-12%;Papain cs=-9%;nsP2pro conf qHTS=9%;HCV NS3 counter=?
NC(=O)C1CCN(c2ncc(-c3ccc4c(c3)OCO4)s2)CC1	-5%
C=C1C(=O)O[C@@H]2C3=C(C)CCC[C@]3(C)CC[C@@]12O	3.1µM*	CHIKV nsP2 cell=?;CHIKV NSP2 FL=?;Furin counter=-3%;NS23 peptide cs=18µM*;Papain cs=-10%;nsP2pro conf qHTS=?;HCV NS3 counter=i
O=c1cc(-c2ccc(O)c(O)c2O)oc2ccccc12	-16%
O=C(Nc1ccc([C@H]2OCC(=O)N(C3CCOCC3)[C@@H]2CO)cc1)c1cnccn1	i
CC(C)S(=O)(=O)N1CCC(N(Cc2cccnc2)C2CCOCC2)CC1	2%
CCc1noc(-c2cn(C3CCN(C(=O)c4cc(Cl)ccc4F)CC3)nn2)n1	3%
Oc1ccc(NCc2ccccc2OCc2ccccc2Cl)cc1	0.85µM*	CHIKV nsP2 cell=12µM*;CHIKV NSP2 FL=10µM*;Furin counter=-9%;NS23 peptide cs=16µM*;Papain cs=-11%;nsP2pro conf qHTS=8µM*;HCV NS3 counter=18µM*
COC(=O)C1=C(C)NC(c2ncc(F)cc2F)=N[C@@H]1c1ccc(F)cc1Cl	-14%
CC(C)(C)N(C[C@@H](O)[C@H](Cc1ccccc1)NC(=O)O[C@H]1CO[C@H]2OCC[C@H]21)[S+](=O)([O-])c1ccc(N)cc1	-1%
COc1ccc(-c2[nH]nc3ncc(C(=O)N4CCC(c5ccccc5)CC4)nc23)c(C)c1	i
CC[C@H](C)[C@@H]([C@@H](CC(=O)N1CCC[C@H]1[C@H](OC)[C@@H](C)C(=O)NCCc1ccccc1)OC)N(C)C(=O)[C@@H](NC(=O)[C@H](C(C)C)N(C)C)C(C)C	-4%
COC(=O)CC(O)C1OC(c2ccccc2)C(O)C1O (stereo unspecified)	39%
CCCS(=O)(=O)Nc1ccc(=O)n2c1[C@@H]1C[C@@H](CN(C(=O)Nc3ccc(OC)cc3)C1)C2	?	CHIKV nsP2 cell=3%;CHIKV NSP2 FL=?;Furin counter=-9%;NS23 peptide cs=?;Papain cs=-2%;nsP2pro conf qHTS=?;HCV NS3 counter=?
COc1ccnc(NC(=S)N2CCN(c3cc(C(F)(F)F)cc(C(F)(F)F)c3)CC2)c1	i
CN1CCN(c2ncc3c(n2)CCN(Cc2ccc(Br)s2)C3)CC1	?	CHIKV nsP2 cell=?;CHIKV NSP2 FL=18µM*;Furin counter=-9%;NS23 peptide cs=?;Papain cs=5%;nsP2pro conf qHTS=?;HCV NS3 counter=12µM*
CC(c1ccon1)N(C)C(=O)c1csc2nc(-c3cccc(C(F)(F)F)c3)cn12 (stereo unspecified)	i
CCOC(=O)c1c2c3c(cccc3[nH]c1=O)C(=O)c1ccccc1-2	?	CHIKV nsP2 cell=6%;CHIKV NSP2 FL=4%;Furin counter=-4%;NS23 peptide cs=i;Papain cs=-15%;nsP2pro conf qHTS=7%;HCV NS3 counter=i
COc1cccc(-c2ccc(CNc3ccc(N4CCN(C(=O)OC(C)(C)C)CC4)cc3)o2)c1	1%
C=C(C(=O)O)C1CC2=C(C)C(=O)CC2C(C)CC1O (stereo unspecified)	4.4µM*	CHIKV nsP2 cell=?;CHIKV NSP2 FL=?;Furin counter=-5%;NS23 peptide cs=?;Papain cs=-3%;nsP2pro conf qHTS=?;HCV NS3 counter=i
O[C@@H]1C[C@@H](c2nc(Cc3ccc(F)cc3Cl)no2)N(Cc2ccc(OC(F)(F)F)cc2)C1	i
COC(=O)[C@H](Cc1ccc(O[S+](=O)([O-])c2cccc3cnccc23)cc1)N(C)[S+](=O)([O-])c1ccc2cnccc2c1	-1%
SMILES	nsP2pro primary	others
COC[C@@H]1OC[C@@]2(C)C3CC[C@@H](O)[C@@H](CC(=O)N4CCCCC4)[C@]3(C)CC[C@H]2O1 (stereo partly specified)	-4%[39.2 µM]
COCC1CCCN(C(=O)c2cc(Cn3c(C)nc4ccccc43)[nH]n2)C1 (stereo unspecified)	2%
Cc1nccn1CC1CCc2c(c3ccccc3n2C)C1=O (stereo unspecified)	61%
Cc1cnc(C2CCOCC2)n1CC1CCN(C(=O)c2cccnc2)CC1	-4%
CC(=O)OCC1=C(C(=O)O)N2C(=O)[C@@H](NC(=O)[C@H](N)c3ccccc3)[C@H]2SC1	-19%
Cc1cc(-c2noc(CNC(=O)c3cc(-c4ccco4)[nH]n3)n2)no1	5µM*	CHIKV nsP2 cell=?;CHIKV NSP2 FL=-3%;Furin counter=-8%;NS23 peptide cs=-32%;Papain cs=0%;nsP2pro conf qHTS=-8%;HCV NS3 counter=10µM*
COc1cccc(CCC(=O)NC2CCN(c3cc(C(F)(F)F)nc(C)n3)CC2)c1	-2%
Cc1cc(F)ccc1C(=O)N1CCn2nc(Cc3ccccc3)cc2C1	i
COc1ccc(S(=O)(=O)N2C[C@@H]3C[C@H](C2)c2ccc(NS(=O)(=O)c4cccc(F)c4)c(=O)n2C3)cc1	24%
Cc1cc(=O)oc2c3c(ccc12)OCN(Cc1ccc(Cl)cc1)C3	12%
Cc1ccc(-c2nc3ccccn3c2Nc2ccc3c(c2)OCO3)o1	-7%
Cc1cc(C)cc(C(=O)Nc2cc(C(F)(F)F)ccc2N2CCN(c3ccccc3)CC2)c1	-17%
O=C(c1ccc2c(c1)ncn2-c1ccc(Cl)cc1)N1CCCCC1	-6%
COc1ccc(NC(=O)CCN2CCN(c3cccc(Cl)c3)CC2)cc1	-10%
COc1ccc(C(=O)N2CC[C@@](O)(C3CCOCC3)[C@H](C)C2)o1	-4%
